# Source: PubChem BioAssay (NCATS)
# Unmarked numbers belong to inactive results. Results filed as inconclusive are left out. Activity calls are given as the source filed them. Unless noted, the call rests on the fitted dose curve; in most records, active means well fitted curve in the direction sought with a large enough effect; inconclusive means small, poorly fitted or top-dose-only effect, or another doubt; inactive means no such curve, though single readings can be large; an effect the other way counts as inactive or inconclusive.
# Columns and labels:
# [1] = biological target: 3',5'-cyclic-AMP phosphodiesterase 4B (Homo sapiens) (UniProt Q07343); assay: qHTS Assay for Inhibitors of PDE-IV (AID 607; active means well fitted activation curve with a large enough effect in the main read-out, with a control signal flat, not every such curve was filed as active; further: % of control where 0% means no effect)
# Chain of 3',5'-cyclic-AMP phosphodiesterase 4B (Homo sapiens) (Q07343 whole entry, looked up): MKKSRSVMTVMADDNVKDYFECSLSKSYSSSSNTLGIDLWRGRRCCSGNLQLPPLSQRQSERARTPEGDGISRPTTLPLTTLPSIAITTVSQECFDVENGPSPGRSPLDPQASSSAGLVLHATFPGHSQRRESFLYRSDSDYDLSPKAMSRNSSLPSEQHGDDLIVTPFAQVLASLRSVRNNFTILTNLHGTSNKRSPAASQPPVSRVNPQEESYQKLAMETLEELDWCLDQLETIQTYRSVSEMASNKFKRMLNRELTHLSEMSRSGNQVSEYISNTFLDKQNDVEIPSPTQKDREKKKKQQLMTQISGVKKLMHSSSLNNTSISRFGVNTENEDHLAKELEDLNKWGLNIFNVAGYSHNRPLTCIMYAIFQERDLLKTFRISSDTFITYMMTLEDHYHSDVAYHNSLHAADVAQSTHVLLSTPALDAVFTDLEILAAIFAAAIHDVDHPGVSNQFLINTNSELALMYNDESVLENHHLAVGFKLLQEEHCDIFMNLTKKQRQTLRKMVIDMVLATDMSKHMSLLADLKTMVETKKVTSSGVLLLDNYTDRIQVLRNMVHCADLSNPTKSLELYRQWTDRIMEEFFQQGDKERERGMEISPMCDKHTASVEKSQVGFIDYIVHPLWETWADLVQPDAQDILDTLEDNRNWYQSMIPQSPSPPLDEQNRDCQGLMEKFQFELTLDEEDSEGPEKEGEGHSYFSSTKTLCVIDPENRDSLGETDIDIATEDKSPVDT
# Outline: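 Cell-based read-out of cAMP via a modified cyclic nucleotide-gated channel and membrane potential dye (535/590 nm) in HEK293 cells expressing PDE4 endogenously. Compounds tested up to 22.9 uM final; 100 uM RO 20-1724 reference.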
# [2] = biological target: ATP-dependent 6-phosphofructokinase (Trypanosoma brucei brucei) (UniProt O15648); assay: qHTS Assay to Find Inhibitors of T. brucei phosphofructokinase: hit validation (AID 492961);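 further: luminescence reports ADP formed as PFK phosphorylates fructose-6-phosphate with ATP; on the % scale 0 is the no-effect control and ±100 the full control effect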
# Chain of ATP-dependent 6-phosphofructokinase (Trypanosoma brucei brucei) (O15648 whole entry, looked up): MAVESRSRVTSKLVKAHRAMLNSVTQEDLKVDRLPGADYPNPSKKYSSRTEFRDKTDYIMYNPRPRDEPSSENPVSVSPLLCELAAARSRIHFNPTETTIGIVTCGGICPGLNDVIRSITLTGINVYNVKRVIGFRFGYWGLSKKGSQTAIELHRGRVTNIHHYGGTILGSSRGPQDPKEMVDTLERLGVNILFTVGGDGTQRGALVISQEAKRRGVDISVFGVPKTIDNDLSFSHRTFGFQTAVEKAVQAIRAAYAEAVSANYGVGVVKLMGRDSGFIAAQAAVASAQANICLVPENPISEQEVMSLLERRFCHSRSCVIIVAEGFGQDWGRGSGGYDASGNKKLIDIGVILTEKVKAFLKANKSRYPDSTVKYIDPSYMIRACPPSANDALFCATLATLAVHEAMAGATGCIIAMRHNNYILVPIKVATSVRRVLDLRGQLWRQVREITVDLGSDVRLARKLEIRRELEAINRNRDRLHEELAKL
# Outline: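 Compounds titrated; %activity normalized to 0x and 1x enzyme controls, curve-fitted. Readout: ADP-Glo luminescence after 45 min room-temperature reaction of 1.25 nM PFK, 0.1 mM ATP, 0.5 mM F6P, pH 8.0.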
# [3] = biological target: Luciferin 4-monooxygenase (Photinus pyralis) (UniProt P08659); assay: Biochemical firefly luciferase enzyme assay for NPC (AID 624030);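 further: purified P. pyralis luciferase at 10 nM with luciferin and ATP substrate; 0% = DMSO and -100% = full luciferase inhibition by PTC124 control; nearly all actives have a fitted effect of over 70% in size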
# Chain of Luciferin 4-monooxygenase (Photinus pyralis) (P08659 whole entry, looked up): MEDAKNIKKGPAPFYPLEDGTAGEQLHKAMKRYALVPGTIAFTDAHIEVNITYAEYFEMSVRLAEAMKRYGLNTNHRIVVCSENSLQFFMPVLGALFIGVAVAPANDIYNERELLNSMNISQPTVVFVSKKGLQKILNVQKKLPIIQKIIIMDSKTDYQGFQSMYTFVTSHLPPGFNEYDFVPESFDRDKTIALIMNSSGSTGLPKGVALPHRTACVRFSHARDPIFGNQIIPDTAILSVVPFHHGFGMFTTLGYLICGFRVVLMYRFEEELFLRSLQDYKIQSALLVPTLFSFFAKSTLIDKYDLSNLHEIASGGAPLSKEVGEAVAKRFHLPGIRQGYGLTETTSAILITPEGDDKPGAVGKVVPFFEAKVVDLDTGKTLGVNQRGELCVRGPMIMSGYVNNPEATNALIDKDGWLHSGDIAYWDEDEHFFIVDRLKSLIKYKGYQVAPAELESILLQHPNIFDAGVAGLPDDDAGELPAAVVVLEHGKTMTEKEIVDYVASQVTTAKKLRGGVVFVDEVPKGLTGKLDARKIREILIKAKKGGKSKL
# Outline: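 Purified P. pyralis luciferase at 10 nM in 50 mM Tris Acetate (final), luminescence read within 5 minutes of enzyme addition to compounds. Activity normalised to PTC124 versus DMSO; concentration-response curves classed by r2, magnitude and activity.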
# [4] = S16 Schwann cell viability assay (CellTiter-Glo assay) (AID 624031);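 further: cellular ATP luminescence as a viability measure; plate controls were DMSO-treated cells for no effect and cell-free wells for full effect; nearly all actives have a fitted effect of over 70% in size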
# Outline: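 CellTiter-Glo ATP luminescence counter-screen in untransfected S16 rat Schwann cells, 24h compound exposure at 37 degree Celsius after overnight seeding (500-750 cells/well); response scaled between cell-free wells and DMSO (0% activity), curves classed by r2 and magnitude.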
# [5] = S16 Schwann cell PMP22 intronic element firefly luciferase assay (AID 624032);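 further: plate controls were DMSO for no effect and PTC124 positive control mean for full effect; nearly all actives have a fitted effect of over 30% in size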
# Outline: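 Rat S16 Schwann cells stably carrying firefly luciferase driven by a PMP22 intronic element, in 10% FBS, treated 24 h at 37 C. ONE-Glo luminescence normalized to PTC124 control and DMSO (0%); curves classed by r2, magnitude and activity.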
# [6] = S16 Schwann cell PMP22 intronic element beta-lactamase assay (AID 624044; calls by dose curve; further: potency means the concentration at half of the fitted maximal effect; nearly all actives have a fitted effect of over 15% in size); conditions: S16 rat Schwann cells, PMP22 element beta-lactamase FRET, 24 h; ratio activity, negative = inhibition: at 38.3 µM (top of the series)
# Outline: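 Beta-lactamase reporter under a PMP22 intronic regulatory element in stable S16 rat Schwann cells; 24 h compound exposure. 460 nm blue signal normalized between DMSO (0%) and potassium clavulanate, with 535 nm FRET tracking viability; curves classed by r2 and response.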
# 7G8 = assay: qHTS profiling for inhibitors of Plasmodium falciparum proliferation (AID 504749); further: nearly all actives have a fitted effect of over 60% in size; further: potency means the concentration at half of the fitted maximal effect;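 on activity, negative = inhibition: 0% = DMSO vehicle and full inhibition = artemisinin control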; conditions: P. falciparum in erythrocytes, SYBR Green DNA, 72 h; series mostly up to 28.7 µM
# Outline: (§1)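 SYBR Green fluorescence (ex 485 nm, em 535 nm) reports parasite DNA after 72 h compound exposure of infected red cells at 0.3% parasitemia, 2.5% hematocrit; signal normalized to 0.29 uM artemisinin and vehicle wells.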
# CP192 = assay: as above; conditions: P. falciparum in erythrocytes, SYBR Green DNA, 72 h; series mostly up to 28.7 µM
# Outline: as §1
# CP201 = assay: as above; conditions: P. falciparum in erythrocytes, SYBR Green DNA, 72 h; series mostly up to 28.7 µM
# Outline: as §1
# CP203 = assay: as above; conditions: P. falciparum in erythrocytes, SYBR Green DNA, 72 h; series mostly up to 28.7 µM
# Outline: as §1
# CP262 = assay: as above; conditions: P. falciparum in erythrocytes, SYBR Green DNA, 72 h; series mostly up to 28.7 µM
# Outline: as §1
# CP266 = assay: as above; conditions: P. falciparum in erythrocytes, SYBR Green DNA, 72 h; series mostly up to 28.7 µM
# Outline: as §1
# CP315 = assay: as above; conditions: P. falciparum in erythrocytes, SYBR Green DNA, 72 h; series mostly up to 28.7 µM
# Outline: as §1
# DIV14 = assay: as above; conditions: P. falciparum in erythrocytes, SYBR Green DNA, 72 h; series mostly up to 28.7 µM
# Outline: as §1
# FAB9 = assay: as above; conditions: P. falciparum in erythrocytes, SYBR Green DNA, 72 h; series mostly up to 28.7 µM
# Outline: as §1
# HB3 = assay: as above; conditions: P. falciparum in erythrocytes, SYBR Green DNA, 72 h; series mostly up to 28.7 µM
# Outline: as §1
# PC15 = assay: as above; conditions: P. falciparum in erythrocytes, SYBR Green DNA, 72 h; series mostly up to 28.7 µM
# Outline: as §1
# PC26 = assay: as above; conditions: P. falciparum in erythrocytes, SYBR Green DNA, 72 h; series mostly up to 28.7 µM
# Outline: as §1
# PC49 = assay: as above; conditions: P. falciparum in erythrocytes, SYBR Green DNA, 72 h; series mostly up to 28.7 µM
# Outline: as §1
# W2 = assay: as above; conditions: P. falciparum in erythrocytes, SYBR Green DNA, 72 h; series mostly up to 28.7 µM
# Outline: as §1
# [7] = biological target: Guanine nucleotide-binding protein G(i) subunit alpha-1 (Homo sapiens) (UniProt P63096); assay: qHTS Assay for Inhibitors of RGS12 GoLoco Motif Activity (Green Fluorophore) (AID 879);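 further: 0% = labeled peptide with Gαi1 and full inhibition = labeled peptide alone without protein; negative values mean loss of peptide binding seen as reduced polarization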
# Chain of Guanine nucleotide-binding protein G(i) subunit alpha-1 (Homo sapiens) (P63096 whole entry, looked up): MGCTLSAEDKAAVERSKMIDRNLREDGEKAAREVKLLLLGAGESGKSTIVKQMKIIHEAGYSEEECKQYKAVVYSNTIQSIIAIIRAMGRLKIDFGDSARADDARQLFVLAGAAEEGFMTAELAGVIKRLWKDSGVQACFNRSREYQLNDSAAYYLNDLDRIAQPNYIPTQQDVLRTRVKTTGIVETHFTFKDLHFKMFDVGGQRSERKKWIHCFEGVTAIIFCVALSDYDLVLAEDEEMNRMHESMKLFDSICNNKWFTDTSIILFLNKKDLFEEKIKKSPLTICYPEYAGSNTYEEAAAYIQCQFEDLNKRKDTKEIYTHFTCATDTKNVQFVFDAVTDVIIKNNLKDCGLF
# Outline: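 A drop in FITC polarization marked displacement of the FITC-tagged RGS12 GoLoco peptide (10 nM) from Gαi1 (50 nM). Compounds were incubated 10 min at room temperature in Tris pH 7.5 buffer containing 150 mM NaCl, 0.1 mM GDP and 0.05% NP40; unlabeled peptide titration served as control.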
# [8] = qHTS Assay for Identification of Small Molecule Antagonists for Thrombopoietin (TPO) Signaling Pathway (AID 918); conditions: TPO-dependent cell signaling reporter, antagonist mode; further: potency means the concentration at half of the fitted maximal effect; nearly all actives have a fitted effect of over 60% in size
# Outline: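 Antagonist mode at EC50 TPO (26 pM) in IL-3-free medium; murine Ba/F3 cells with human TPO receptor and GPIIb-promoter luciferase, 24 hrs at 37 C before luminescent detection.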
# [9] = biological target: Pyruvate kinase (Leishmania mexicana) (UniProt Q27686); assay: qHTS Validation Assay for Inhibitors of Leishmania Mexicana Pyruvate Kinase (AID 945);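 further: 0% = DMSO only neutral control wells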
# Chain of Pyruvate kinase (Leishmania mexicana) (Q27686 2-499 E452W): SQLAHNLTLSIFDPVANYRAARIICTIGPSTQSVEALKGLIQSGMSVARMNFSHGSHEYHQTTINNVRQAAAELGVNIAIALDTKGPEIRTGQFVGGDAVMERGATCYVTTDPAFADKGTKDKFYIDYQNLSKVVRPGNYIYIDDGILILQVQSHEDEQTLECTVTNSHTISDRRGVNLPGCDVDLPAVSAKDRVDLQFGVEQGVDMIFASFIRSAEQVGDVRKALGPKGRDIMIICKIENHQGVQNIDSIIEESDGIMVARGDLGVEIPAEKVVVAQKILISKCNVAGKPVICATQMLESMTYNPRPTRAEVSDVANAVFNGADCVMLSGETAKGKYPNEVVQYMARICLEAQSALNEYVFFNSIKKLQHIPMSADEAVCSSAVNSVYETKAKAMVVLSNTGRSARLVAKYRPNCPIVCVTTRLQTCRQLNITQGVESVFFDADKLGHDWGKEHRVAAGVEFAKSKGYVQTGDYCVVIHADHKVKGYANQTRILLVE
# Outline: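 Purified LmPYK (E451W mutant, 0.2 nM) was incubated 1 h at room temperature with 0.5 mM PEP and 0.1 mM ADP in 50 mM imidazole pH 7.2, 50 mM KCl, 7 mM MgCl2; ATP formed was read by PKLight luminescence, normalized to DMSO wells.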
# [10] = biological target: Pyruvate kinase PKM (Homo sapiens) (UniProt P14618); assay: qHTS Assay for Activators of Human Muscle Pyruvate Kinase (AID 954; active means well fitted curve in the direction sought with a large enough effect, not every such curve was filed as active;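 further: 0% = uninhibited enzyme and -100% = no enzyme or full thiadiazolimine inhibition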)
# Chain of Pyruvate kinase PKM (Homo sapiens) (P14618 whole entry, looked up): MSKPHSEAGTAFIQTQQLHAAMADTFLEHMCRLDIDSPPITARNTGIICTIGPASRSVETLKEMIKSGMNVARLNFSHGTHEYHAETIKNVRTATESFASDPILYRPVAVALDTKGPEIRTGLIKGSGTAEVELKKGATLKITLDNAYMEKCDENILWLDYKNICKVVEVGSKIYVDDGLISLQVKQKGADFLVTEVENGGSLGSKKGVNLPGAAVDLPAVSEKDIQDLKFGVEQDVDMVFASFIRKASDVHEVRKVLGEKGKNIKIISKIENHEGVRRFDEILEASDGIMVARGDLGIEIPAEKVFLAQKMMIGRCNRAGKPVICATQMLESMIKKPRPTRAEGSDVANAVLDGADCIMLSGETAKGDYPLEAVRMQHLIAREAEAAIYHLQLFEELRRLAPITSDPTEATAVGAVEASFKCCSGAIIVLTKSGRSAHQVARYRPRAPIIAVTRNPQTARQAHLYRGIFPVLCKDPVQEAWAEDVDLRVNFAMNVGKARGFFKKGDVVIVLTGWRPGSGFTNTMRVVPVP
# Outline: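 ATP production by PKM2 detected via luciferase luminescence after 1 h room-temperature reaction (0.1 nM enzyme, PEP at Km 0.5 mM, ADP 0.1 mM, pH 7.2 imidazole buffer). Inhibition scaled to no-enzyme control; activation referenced to 0.3 nM enzyme wells.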
# [11] = biological target: Alpha-galactosidase A (Homo sapiens) (UniProt P06280); assay: Counterscreen for Glucocerebrosidase Inhibitors: qHTS Assay for Human alpha-Galactosidase at pH 4.5 (AID 992); further: 0% is about no effect
# Chain of Alpha-galactosidase A (Homo sapiens) (P06280 whole entry, looked up): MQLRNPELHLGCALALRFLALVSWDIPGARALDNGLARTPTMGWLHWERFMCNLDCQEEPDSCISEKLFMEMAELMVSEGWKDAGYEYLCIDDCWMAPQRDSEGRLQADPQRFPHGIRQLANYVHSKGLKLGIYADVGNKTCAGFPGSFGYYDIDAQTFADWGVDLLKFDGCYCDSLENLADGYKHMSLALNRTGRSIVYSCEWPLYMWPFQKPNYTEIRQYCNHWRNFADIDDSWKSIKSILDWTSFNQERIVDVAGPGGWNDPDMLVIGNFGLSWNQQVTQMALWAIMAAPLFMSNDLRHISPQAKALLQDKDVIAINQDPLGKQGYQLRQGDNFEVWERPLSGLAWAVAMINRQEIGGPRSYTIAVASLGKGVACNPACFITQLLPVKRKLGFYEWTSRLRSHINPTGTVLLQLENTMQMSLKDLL
# Outline: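 Fluorogenic 1536-well qHTS at pH 4.5 (citrate, Tween-20): 2 nM enzyme, 80 uM 4-MU-alpha-galactoside, 20 min room temperature, NaOH/glycine stop. Titration 0.7 nM to 77 uM, data normalized to no-enzyme and full-activity controls, Hill-fitted AC50.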
# [12] = biological target: alpha-glucosidase (Oryza sativa, rice) (UniProt Q653V4); assay: Counterscreen for Glucocerebrosidase Inhibitors: qHTS Assay for Rice alpha-Glucosidase at pH 5.0 (AID 997);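 further: 0% = full activity with enzyme and -100% = basal without enzyme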
# Outline: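 Endpoint fluorogenic assay at pH 5.0: compounds (0.7 nM to 77 uM) titrated against 4 nM rice enzyme and 400 uM 4-MU-alpha-glucoside for 20 min at room temperature; NaOH/glycine stop, read ex 365/em 440 nm, Hill-fitted AC50.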
# [13] = Stat Signaling Pathway (AID 446; active means well fitted curve in either direction with a large enough effect, not every such curve was filed as active;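 further: ME-180 cervical cancer cells given 40 pM IL-6 alongside compound; SIE-controlled beta-lactamase reporter measured as 460/530 nm FRET emission ratio; on the % scale 0 is the no-effect control and ±100 the full control effect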); conditions: ME-180 (cervical carcinoma) SIE beta-lactamase reporter, IL-6 stimulated, 5 h; at 17.2 µM (top of the series) unless noted
# Outline: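 FRET read-out (405 nm excitation, 460/530 nm emission) of a beta-lactamase reporter under a STAT-inducible element in ME-180 cervical carcinoma cells. Cells with compound receive 40 pM IL-6 for 5 h. Values are normalised to AC90 stimulation and AC90 JAK-inhibitor controls.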
# [14] = biological target: Glucocorticoid receptor (Homo sapiens) (UniProt P04150); assay: GR-GFP Redistribution (AID 450;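 active means compounds whose dose series gives a full or clear partial fitted curve of increased nuclear translocation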; further: potency means the concentration at half of the fitted maximal effect)
# Chain of Glucocorticoid receptor (Homo sapiens) (P04150 whole entry, looked up): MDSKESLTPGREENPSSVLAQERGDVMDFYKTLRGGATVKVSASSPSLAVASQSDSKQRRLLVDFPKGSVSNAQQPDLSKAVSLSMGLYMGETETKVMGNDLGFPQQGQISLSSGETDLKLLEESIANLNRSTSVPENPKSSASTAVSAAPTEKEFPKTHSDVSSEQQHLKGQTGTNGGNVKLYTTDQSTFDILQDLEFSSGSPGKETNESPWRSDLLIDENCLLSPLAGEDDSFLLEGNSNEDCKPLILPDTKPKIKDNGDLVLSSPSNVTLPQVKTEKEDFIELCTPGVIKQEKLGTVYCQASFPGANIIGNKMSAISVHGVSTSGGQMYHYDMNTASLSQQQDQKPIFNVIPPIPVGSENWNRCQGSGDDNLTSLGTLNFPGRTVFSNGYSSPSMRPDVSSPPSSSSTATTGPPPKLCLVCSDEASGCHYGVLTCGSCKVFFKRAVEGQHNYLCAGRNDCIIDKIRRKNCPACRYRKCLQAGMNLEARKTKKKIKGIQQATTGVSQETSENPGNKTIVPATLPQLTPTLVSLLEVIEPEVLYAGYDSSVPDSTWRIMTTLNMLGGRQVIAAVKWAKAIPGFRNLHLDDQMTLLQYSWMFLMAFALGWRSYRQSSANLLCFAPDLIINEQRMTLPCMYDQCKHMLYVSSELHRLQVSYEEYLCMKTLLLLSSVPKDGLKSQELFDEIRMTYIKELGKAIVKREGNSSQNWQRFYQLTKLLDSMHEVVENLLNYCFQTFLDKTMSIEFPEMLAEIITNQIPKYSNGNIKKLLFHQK
smiles,measurement,setting,value
COc1cc([C@H]2c3cc4c(cc3[C@@H](O[C@H]3O[C@H]5CO[C@@H](C)O[C@H]5[C@@H](O)[C@@H]3O)[C@@H]3COC(=O)[C@H]23)OCO4)cc(OC)c1O,Potency,[1],inactive
same,Potency,[2],inactive
same,Potency,[3],inactive
same,Potency,[4],inactive
same,Potency,[5],inactive
same,Potency,[6],4.46 µM (active)
same,Potency,7G8,15.8 µM (active)
same,Potency,CP192,inactive
same,Potency,CP201,inactive
same,Potency,CP203,inactive
same,Potency,CP262,inactive
same,Potency,CP266,inactive
same,Potency,CP315,inactive
same,Potency,DIV14,inactive
same,Potency,FAB9,inactive
same,Potency,HB3,inactive
same,Potency,PC15,inactive
same,Potency,PC26,inactive
same,Potency,PC49,inactive
same,Potency,W2,13.5 µM (active)
CN1CCc2cc(O)c(O)cc2[C@H](c2ccccc2)C1,outcome,[7],inactive
same,Potency,[8],10 µM (active)
same,Potency,[9],inactive
same,outcome,[10],inactive
same,outcome,[11],inactive
same,outcome,[12],inactive
CC1(C)Cc2c(sc3c2C2=NCCN2C=N3)CS1,"activity, negative = inhibition",[13],5.3%
same,Potency,[14],> 20.6 µM
COC(=O)c1ccc(Cn2cnc3c(sc4nc(N5CCOCC5)c5c(c43)CCCC5)c2=O)o1,"activity, negative = inhibition",[13],-11.4%
same,Potency,[14],> 20.6 µM
C=CCc1cccc(CNc2nc3ccccc3n2C(C)C)c1O,"activity, negative = inhibition",[13],-22.2%
same,Potency,[14],> 20.6 µM
CCc1[nH]nc2c1C(c1ccc(Br)s1)C(C#N)=C(N)O2 (configuration not stated),"activity, negative = inhibition",[13],-17.3%
same,Potency,[14],> 20.6 µM
CCOC(=O)C1CCN(c2nc3ccccc3nc2C(C#N)C(=O)NCCc2ccccc2)CC1 (configuration not stated),"activity, negative = inhibition",[13],-24.6%
same,Potency,[14],> 20.6 µM
CCCc1nn(C)c2c1C(c1cccnc1)C(C#N)=C(N)O2 (configuration not stated),"activity, negative = inhibition",[13],4.95%
same,Potency,[14],> 20.6 µM
COc1cccc(-c2nc(N3CCN(Cc4ccccc4)CC3)c3ccccc3n2)c1O,"activity, negative = inhibition",[13],9.62%
same,Potency,[14],> 20.6 µM
COc1cccc(-c2nc(NC(C)(C)C)c3ccccc3n2)c1O,"activity, negative = inhibition",[13],-74.9% (active)
same,Potency,[14],> 20.6 µM
NCCN1C(=O)c2ccccc2[C@@]1(O)c1ccc(Cl)cc1,"activity, negative = inhibition",[13],2.46% [at 7.69 µM]
CCOC(=O)CC(=O)CSc1nc(N)c(C#N)c(-c2ccc(Cl)cc2)c1C#N,"activity, negative = inhibition",[13],-16.4%
same,Potency,[14],> 20.6 µM
N=c1c2c(-c3ccccc3)c(-c3ccccc3)n(Cc3ccccc3)c2ncn1CCCn1ccnc1,"activity, negative = inhibition",[13],9.95%
same,Potency,[14],> 20.6 µM
CCOC(=O)N1CCN(c2ncnc3c2[nH]c2ccc(OC)cc23)CC1,"activity, negative = inhibition",[13],-22.9%
same,Potency,[14],> 20.6 µM
COc1cc(C(=O)OCCN2CCCCC2)ccc1O,"activity, negative = inhibition",[13],4.68%
same,Potency,[14],> 20.6 µM
COc1cccc(-c2nc(N3CCCCC3)c3ccccc3n2)c1O,"activity, negative = inhibition",[13],-5.07%
same,Potency,[14],> 20.6 µM
Cc1cc(N2C(=O)C(=O)/C(=C(/O)c3ccc(F)cc3)C2c2ccc(F)cc2)no1 (configuration not stated),"activity, negative = inhibition",[13],-24.4%
same,Potency,[14],> 20.6 µM
N#Cc1ccc(-c2ccc(OCC(O)Cn3nnc4ccccc43)cc2)cc1 (configuration not stated),"activity, negative = inhibition",[13],-29.1%
same,Potency,[14],> 20.6 µM
